# In PMC7862700, “An all-to-all approach to the identification of sequence-specific readers for epigenetic DNA modifications on cytosine”:
# Columns and labels:
# Test in all cases: DAPPL (digital affinity profiling via proximity ligation, sequencing); 10 mM Tris-HCl pH 7.5, 50 mM NaCl, 1 mM DTT, 4% glycerol, room temperature, 30 min; GST-TFs on glutathione beads, 16-mer random dsDNA library, 0.1% formaldehyde crosslink after washing; high values mean tight binding
# Settings in all cases: protein: recombinant; tags: N-terminal GST; dsDNA, one strand shown
# ERF = molecular target: T1, ERF (Homo sapiens, UniProt P50548 1-548)
# T1 sequence: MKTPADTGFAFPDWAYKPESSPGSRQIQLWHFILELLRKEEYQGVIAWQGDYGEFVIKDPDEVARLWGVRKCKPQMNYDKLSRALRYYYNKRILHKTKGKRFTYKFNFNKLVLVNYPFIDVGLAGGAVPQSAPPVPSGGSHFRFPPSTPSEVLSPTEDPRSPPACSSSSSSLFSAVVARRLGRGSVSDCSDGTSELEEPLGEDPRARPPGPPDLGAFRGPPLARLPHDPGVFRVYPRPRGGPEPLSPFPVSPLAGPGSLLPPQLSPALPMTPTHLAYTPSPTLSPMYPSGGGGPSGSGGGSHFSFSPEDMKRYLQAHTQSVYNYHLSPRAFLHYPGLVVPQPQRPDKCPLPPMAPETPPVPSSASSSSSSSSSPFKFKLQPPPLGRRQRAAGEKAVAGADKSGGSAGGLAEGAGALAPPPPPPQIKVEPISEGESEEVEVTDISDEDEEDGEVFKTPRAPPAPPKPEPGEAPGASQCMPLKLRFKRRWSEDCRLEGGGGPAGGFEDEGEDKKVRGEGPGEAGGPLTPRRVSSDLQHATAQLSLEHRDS
# How it was run: (§1)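 The binding signal reported is, for every hexamer, its read frequency for a factor over its read frequency for the tag-only sample. Reads came from pools of yeast-expressed, GST-fused human transcription factors on glutathione beads, barcoded with DNA and mixed with that sample, which were incubated with 200 nmole of a random double-stranded 16-mer DNA library in Tris/NaCl/DTT/glycerol buffer at room temperature for 30 min. After washing, the pools were crosslinked with 0.1% formaldehyde, proximity-ligated with BsaI/T4 ligase for 1 h at 37 °C, PCR-amplified and sequenced on an Illumina NextSeq500.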
# ETV3L = molecular target: T2, ETV3L (Homo sapiens, UniProt Q6ZN32 1-361)
# T2 sequence: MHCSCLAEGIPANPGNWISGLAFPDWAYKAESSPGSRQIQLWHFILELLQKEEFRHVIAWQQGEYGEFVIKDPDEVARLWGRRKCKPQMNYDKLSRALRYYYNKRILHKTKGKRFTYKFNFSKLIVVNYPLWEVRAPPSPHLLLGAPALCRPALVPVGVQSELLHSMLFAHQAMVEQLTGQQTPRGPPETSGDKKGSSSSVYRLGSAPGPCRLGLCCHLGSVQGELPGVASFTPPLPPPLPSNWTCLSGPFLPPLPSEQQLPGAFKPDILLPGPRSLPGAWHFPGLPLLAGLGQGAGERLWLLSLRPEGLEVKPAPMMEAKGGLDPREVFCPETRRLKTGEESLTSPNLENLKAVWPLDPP
# How it was run: as §1
# ETS2 = molecular target: T3, ETS2 (Homo sapiens, UniProt P15036 1-469)
# T3 sequence: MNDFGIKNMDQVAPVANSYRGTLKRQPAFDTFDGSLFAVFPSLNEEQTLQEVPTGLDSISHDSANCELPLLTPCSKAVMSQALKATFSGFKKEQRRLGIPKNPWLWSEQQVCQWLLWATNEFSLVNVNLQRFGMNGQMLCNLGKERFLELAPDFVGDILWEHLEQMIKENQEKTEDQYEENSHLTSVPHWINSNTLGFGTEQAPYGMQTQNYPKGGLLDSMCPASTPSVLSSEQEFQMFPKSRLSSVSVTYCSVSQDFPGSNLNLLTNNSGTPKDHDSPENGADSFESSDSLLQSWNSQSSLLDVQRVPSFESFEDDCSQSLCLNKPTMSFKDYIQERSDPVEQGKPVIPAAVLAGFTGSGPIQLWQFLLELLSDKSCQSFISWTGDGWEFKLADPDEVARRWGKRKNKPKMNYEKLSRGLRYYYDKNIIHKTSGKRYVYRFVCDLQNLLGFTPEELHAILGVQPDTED
# How it was run: as §1
# SPDEF = molecular target: T4, SPDEF (Homo sapiens, UniProt O95238 1-335)
# T4 sequence: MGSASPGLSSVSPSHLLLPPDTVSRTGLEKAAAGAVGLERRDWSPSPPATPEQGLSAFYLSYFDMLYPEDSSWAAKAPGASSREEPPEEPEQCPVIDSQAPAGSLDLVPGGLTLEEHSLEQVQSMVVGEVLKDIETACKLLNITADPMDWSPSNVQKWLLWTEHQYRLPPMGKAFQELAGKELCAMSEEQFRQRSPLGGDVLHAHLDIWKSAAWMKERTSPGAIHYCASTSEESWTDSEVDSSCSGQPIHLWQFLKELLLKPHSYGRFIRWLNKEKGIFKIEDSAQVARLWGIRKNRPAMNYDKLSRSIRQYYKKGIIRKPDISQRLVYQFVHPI
# How it was run: as §1
# ETV7 = molecular target: T5, ETV7 (Homo sapiens, UniProt Q9Y603 1-341)
# T5 sequence: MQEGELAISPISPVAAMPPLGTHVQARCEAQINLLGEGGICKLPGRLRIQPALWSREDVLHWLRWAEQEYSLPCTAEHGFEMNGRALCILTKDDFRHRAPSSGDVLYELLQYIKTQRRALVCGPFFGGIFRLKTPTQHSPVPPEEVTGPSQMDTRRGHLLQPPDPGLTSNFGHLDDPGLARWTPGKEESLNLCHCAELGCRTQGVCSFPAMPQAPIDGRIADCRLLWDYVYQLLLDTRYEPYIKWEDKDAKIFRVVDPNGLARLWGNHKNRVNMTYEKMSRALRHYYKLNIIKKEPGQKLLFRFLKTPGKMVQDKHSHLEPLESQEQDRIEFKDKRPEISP
# How it was run: as §1
# ETV3 = molecular target: T6, ETV3 (Homo sapiens, UniProt P41162-2 1-143)
# T6 sequence: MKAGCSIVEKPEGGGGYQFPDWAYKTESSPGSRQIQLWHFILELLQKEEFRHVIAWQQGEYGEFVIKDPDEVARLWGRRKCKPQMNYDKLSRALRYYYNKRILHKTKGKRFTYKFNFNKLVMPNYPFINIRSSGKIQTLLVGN
# How it was run: as §1
# ETV6 = ETV6 (Homo sapiens, UniProt P41212 1-452)
# Sequence of ETV6 (P41212 whole entry): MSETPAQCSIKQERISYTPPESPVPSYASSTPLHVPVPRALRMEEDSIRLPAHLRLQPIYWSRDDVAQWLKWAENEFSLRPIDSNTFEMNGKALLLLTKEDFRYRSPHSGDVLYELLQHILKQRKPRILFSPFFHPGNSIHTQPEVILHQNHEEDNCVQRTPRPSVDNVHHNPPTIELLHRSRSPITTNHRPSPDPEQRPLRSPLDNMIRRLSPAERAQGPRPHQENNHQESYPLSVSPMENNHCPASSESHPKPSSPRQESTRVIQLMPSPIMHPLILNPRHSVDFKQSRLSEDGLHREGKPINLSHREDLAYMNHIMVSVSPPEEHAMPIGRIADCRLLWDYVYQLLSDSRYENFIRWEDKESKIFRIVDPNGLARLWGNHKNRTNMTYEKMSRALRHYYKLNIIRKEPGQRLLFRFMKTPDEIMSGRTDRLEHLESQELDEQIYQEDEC
# How it was run: as §1
# ELF5 = molecular target: T7, ELF5 (Homo sapiens, UniProt Q9UKW6-2 1-255)
# T7 sequence: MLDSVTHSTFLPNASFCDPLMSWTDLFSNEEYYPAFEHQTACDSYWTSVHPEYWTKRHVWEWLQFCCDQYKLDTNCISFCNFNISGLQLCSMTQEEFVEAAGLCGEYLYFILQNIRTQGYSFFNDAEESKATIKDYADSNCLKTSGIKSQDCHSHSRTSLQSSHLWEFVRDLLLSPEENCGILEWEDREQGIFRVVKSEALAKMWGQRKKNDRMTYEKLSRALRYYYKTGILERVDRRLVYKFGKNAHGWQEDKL
# How it was run: as §1
Sequence,binding signal (ERF),binding signal (ETV3L),binding signal (ETS2),binding signal (SPDEF),binding signal (ETV7),binding signal (ETV3),binding signal (ETV6),binding signal (ELF5)
ATAAGC,"1.18 fold enrichment (6-mer frequency, TF over GST control)","1.12 fold enrichment (6-mer frequency, TF over GST control)","1.08 fold enrichment (6-mer frequency, TF over GST control)","1.07 fold enrichment (6-mer frequency, TF over GST control)","1.11 fold enrichment (6-mer frequency, TF over GST control)","1.11 fold enrichment (6-mer frequency, TF over GST control)","1.02 fold enrichment (6-mer frequency, TF over GST control)",
GCTTGG,"1.18 fold enrichment (6-mer frequency, TF over GST control)","1.01 fold enrichment (6-mer frequency, TF over GST control)","1.14 fold enrichment (6-mer frequency, TF over GST control)","1.08 fold enrichment (6-mer frequency, TF over GST control)","1.13 fold enrichment (6-mer frequency, TF over GST control)","1.02 fold enrichment (6-mer frequency, TF over GST control)","1.13 fold enrichment (6-mer frequency, TF over GST control)",
GATAGC,"1.15 fold enrichment (6-mer frequency, TF over GST control)","1.06 fold enrichment (6-mer frequency, TF over GST control)","1.12 fold enrichment (6-mer frequency, TF over GST control)","1.05 fold enrichment (6-mer frequency, TF over GST control)","1.06 fold enrichment (6-mer frequency, TF over GST control)","1.05 fold enrichment (6-mer frequency, TF over GST control)","1.03 fold enrichment (6-mer frequency, TF over GST control)",
GTGCTA,"1.02 fold enrichment (6-mer frequency, TF over GST control)","1.04 fold enrichment (6-mer frequency, TF over GST control)","1.13 fold enrichment (6-mer frequency, TF over GST control)","1.12 fold enrichment (6-mer frequency, TF over GST control)","1 fold enrichment (6-mer frequency, TF over GST control)","1.11 fold enrichment (6-mer frequency, TF over GST control)",,
CGATCG,"1.04 fold enrichment (6-mer frequency, TF over GST control)","1.03 fold enrichment (6-mer frequency, TF over GST control)","1.04 fold enrichment (6-mer frequency, TF over GST control)","1.1 fold enrichment (6-mer frequency, TF over GST control)","1 fold enrichment (6-mer frequency, TF over GST control)","1.09 fold enrichment (6-mer frequency, TF over GST control)","1.03 fold enrichment (6-mer frequency, TF over GST control)",
GGCATT,"1.08 fold enrichment (6-mer frequency, TF over GST control)","1.06 fold enrichment (6-mer frequency, TF over GST control)","1.09 fold enrichment (6-mer frequency, TF over GST control)","1 fold enrichment (6-mer frequency, TF over GST control)","1.05 fold enrichment (6-mer frequency, TF over GST control)","1.07 fold enrichment (6-mer frequency, TF over GST control)","1.12 fold enrichment (6-mer frequency, TF over GST control)",
GCACGC,"1.09 fold enrichment (6-mer frequency, TF over GST control)","1.07 fold enrichment (6-mer frequency, TF over GST control)","1 fold enrichment (6-mer frequency, TF over GST control)","1.04 fold enrichment (6-mer frequency, TF over GST control)","1.07 fold enrichment (6-mer frequency, TF over GST control)","1.14 fold enrichment (6-mer frequency, TF over GST control)","1.07 fold enrichment (6-mer frequency, TF over GST control)",
TCACAG,"1.02 fold enrichment (6-mer frequency, TF over GST control)","1.13 fold enrichment (6-mer frequency, TF over GST control)","1.06 fold enrichment (6-mer frequency, TF over GST control)","1.05 fold enrichment (6-mer frequency, TF over GST control)","1.11 fold enrichment (6-mer frequency, TF over GST control)","1.06 fold enrichment (6-mer frequency, TF over GST control)","1.11 fold enrichment (6-mer frequency, TF over GST control)",
ACAGAT,"1.06 fold enrichment (6-mer frequency, TF over GST control)","1.01 fold enrichment (6-mer frequency, TF over GST control)","1.03 fold enrichment (6-mer frequency, TF over GST control)","1.05 fold enrichment (6-mer frequency, TF over GST control)","1.12 fold enrichment (6-mer frequency, TF over GST control)","1.02 fold enrichment (6-mer frequency, TF over GST control)",,
AGGTAT,"1.16 fold enrichment (6-mer frequency, TF over GST control)","1.02 fold enrichment (6-mer frequency, TF over GST control)","1 fold enrichment (6-mer frequency, TF over GST control)","1.12 fold enrichment (6-mer frequency, TF over GST control)","1.12 fold enrichment (6-mer frequency, TF over GST control)","1.11 fold enrichment (6-mer frequency, TF over GST control)","1.01 fold enrichment (6-mer frequency, TF over GST control)",
GCACGA,"1.13 fold enrichment (6-mer frequency, TF over GST control)","1 fold enrichment (6-mer frequency, TF over GST control)","1.03 fold enrichment (6-mer frequency, TF over GST control)","1 fold enrichment (6-mer frequency, TF over GST control)","1.19 fold enrichment (6-mer frequency, TF over GST control)","1.1 fold enrichment (6-mer frequency, TF over GST control)","1.06 fold enrichment (6-mer frequency, TF over GST control)",
TGACTA,"1.14 fold enrichment (6-mer frequency, TF over GST control)","1.08 fold enrichment (6-mer frequency, TF over GST control)","1.04 fold enrichment (6-mer frequency, TF over GST control)","1.08 fold enrichment (6-mer frequency, TF over GST control)","1.07 fold enrichment (6-mer frequency, TF over GST control)","1.05 fold enrichment (6-mer frequency, TF over GST control)","1.15 fold enrichment (6-mer frequency, TF over GST control)",
TAACAG,"1.05 fold enrichment (6-mer frequency, TF over GST control)","1.05 fold enrichment (6-mer frequency, TF over GST control)","1.03 fold enrichment (6-mer frequency, TF over GST control)","1.11 fold enrichment (6-mer frequency, TF over GST control)","1.09 fold enrichment (6-mer frequency, TF over GST control)","1.02 fold enrichment (6-mer frequency, TF over GST control)","1 fold enrichment (6-mer frequency, TF over GST control)",
ATCAAT,"1.15 fold enrichment (6-mer frequency, TF over GST control)","1.03 fold enrichment (6-mer frequency, TF over GST control)","1.05 fold enrichment (6-mer frequency, TF over GST control)","1.03 fold enrichment (6-mer frequency, TF over GST control)","1.12 fold enrichment (6-mer frequency, TF over GST control)","1.14 fold enrichment (6-mer frequency, TF over GST control)","1.07 fold enrichment (6-mer frequency, TF over GST control)",
TTGCGT,"1.21 fold enrichment (6-mer frequency, TF over GST control)","1.03 fold enrichment (6-mer frequency, TF over GST control)","1.08 fold enrichment (6-mer frequency, TF over GST control)","1.03 fold enrichment (6-mer frequency, TF over GST control)",,"1.03 fold enrichment (6-mer frequency, TF over GST control)","1.13 fold enrichment (6-mer frequency, TF over GST control)","1.03 fold enrichment (6-mer frequency, TF over GST control)"
